# Bioassay records as filed in PubChem.
# In the library only some 10% were active in any assay of this set; here they are far more common.
# Lamin A splicing: modulators of lamin A splicing | HeLa LMNA splicing GFP/RFP minigene ratio, 48 h | Potency, µM (titrated, usually from 46.1 µM), inactives show at the top dose ratio change, negative = inhibition, usual class: inhibitors | 200,000 tested, 0.01% active; active = well fitted inhibition curve with a large enough effect in the signal ratio, with a control signal flat, not every such curve was filed as active; inconclusive = small, poorly fitted or top-dose-only effect, or effect the other way, or a change in a side signal; the % refers to the signal ratio; also: potency is read from the fitted curve at half-maximal effect
#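 S3 HeLa stable clones carrying a lamin A-EGFP splicing minigene plus DsRed2 were seeded at 600 cells/well in Opti-MEM with 2% FBS, pin-dosed and incubated 48 h at 37°C. Acumen cytometry (488 nm) gave the GFP/RFP total-intensity ratio.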
# PNC assembly inh: blocks assembly of the perinucleolar compartment; PC3M PTB-GFP, PNC prevalence imaging, 16 h; active compounds read low; activity change (PNC), negative = inhibition, % at 10 µM; 140,000 tested, 3.1% active; AID 2417;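 active = readout at or below -70, meaning at least 70% loss of cells showing the perinucleolar compartment, a nuclear body marking cancer cells; inconclusive = readout between -30 and a set limit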;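 also: plate controls were DMSO wells for no effect and camptothecin positive control wells for full effect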
#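 PC3M cells stably expressing PTB-GFP, 750–1000 cells/well, treated 16 h at 37 °C with compound (23 nl of library stock), in duplicate. After paraformaldehyde fixation and Hoechst stain, imaged at 20x; PNC prevalence scored by image analysis.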
# 12-hLO inh: inhibitors of human 12-lipoxygenase (ALOX12); P18054; purified 12-hLO, xylenol orange hydroperoxide absorbance; Potency, µM (top dose mostly 57.1 µM), for inactives: at the highest dose activity change, negative = inhibition, usual class: inhibitors; 150,000 tested, 0.12% active; active = well fitted inhibition curve with a large enough effect; inconclusive = small, poorly fitted or top-dose-only effect; also: potency is read from the fitted curve at half-maximal effect; nearly all actives have a fitted effect of over 55% in size
# Target sequence (P18054 whole entry, looked up): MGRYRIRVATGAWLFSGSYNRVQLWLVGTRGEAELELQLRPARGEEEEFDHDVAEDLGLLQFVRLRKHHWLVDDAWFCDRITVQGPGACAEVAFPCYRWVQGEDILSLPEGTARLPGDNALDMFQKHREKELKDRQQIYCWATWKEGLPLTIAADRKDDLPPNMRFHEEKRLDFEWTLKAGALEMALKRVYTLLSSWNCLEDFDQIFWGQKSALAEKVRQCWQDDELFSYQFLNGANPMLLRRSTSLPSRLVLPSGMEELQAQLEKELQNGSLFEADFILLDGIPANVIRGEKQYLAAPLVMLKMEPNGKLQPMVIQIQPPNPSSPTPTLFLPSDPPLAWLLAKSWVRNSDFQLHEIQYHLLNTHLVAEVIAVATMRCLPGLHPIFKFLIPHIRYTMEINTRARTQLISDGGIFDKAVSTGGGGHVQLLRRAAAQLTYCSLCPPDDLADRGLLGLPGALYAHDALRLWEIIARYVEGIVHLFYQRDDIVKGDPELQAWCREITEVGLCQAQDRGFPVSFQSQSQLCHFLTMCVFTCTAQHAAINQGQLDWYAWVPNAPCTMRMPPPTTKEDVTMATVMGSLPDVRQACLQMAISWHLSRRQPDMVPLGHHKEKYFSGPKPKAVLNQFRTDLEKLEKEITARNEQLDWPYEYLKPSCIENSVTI
#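 Purified human 12hLO (150 nM), preincubated 15 min with compound, then 40 uM arachidonic acid for 30 min, room temperature, Hepes pH 7.0 with 0.01% Triton X-100. Hydroperoxide detected by ferrous iron/xylenol orange; 573/405 nm absorbance ratio gives reaction progress.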
# HPGD inh: blocks human HPGD enzyme activity. 150,000 tested, 4.3% active. P15428. Potency, µM, for inactives: top-dose activity change, negative = inhibition, usual class: inhibitors. purified HPGD, NADH fluorescence kinetic, PGE2 substrate; also: potency is read from the fitted curve at half-maximal effect
#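 NADH formation kinetics: reaction with 30 uM PGE2 and 1 mM NAD+ (final), 20 nM enzyme, Tris-HCl pH 8 with Tween 20, after 15 min compound preincubation at room temperature. Fluorescence change, last versus first of five reads.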
# ALDH1A1 block: ALDH1A1 (human) enzyme inhibition | Potency, µM (highest dose often 75.3 µM), for inactives: top-dose activity, negative = inhibition, most hits filed as inhibitors | Purified ALDH1A1, NADH fluorescence, propionaldehyde substrate | AID 1030 | 220,000 tested, 7.3% active;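 also: potency is read from the fitted curve at half-maximal effect; plate controls were no enzyme wells and a reference inhibitor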
# Numbers without * were called inactive; ? = inconclusive; · = no result shown; ! = a repeat was not active; [ ] = another dose, or the depositor's remark. Unless noted, calls follow the shape of the dose curve; as a rule, active = well fitted inhibition curve with a large enough effect (not every such curve was filed as active); inconclusive = small, poorly fitted or top-dose-only effect, or another doubt; inactive = no such curve, though single readings can be large or run the other way. Unless noted, % is scaled to controls: 0 for no effect and ±100 for the full control effect.
SMILES,Lamin A splicing,PNC assembly inh,12-hLO inh,HPGD inh,ALDH1A1 block
Cc1cc(C)cc(C(=O)Nc2c3c(nn2-c2ccccc2C)CS(=O)(=O)C3)c1,-4%[46 µM],·,·,·,·
COc1ccccc1N1CCN(C(CNS(=O)(=O)c2ccc(C)cc2)c2cccnc2)CC1 (configuration not stated),-16%,-82*,-10%,-1%,?
O=C(Nc1cccc(F)c1)c1ccc2oc(=O)n(Cc3ccccc3)c2c1,-1%[46 µM],·,·,·,·
CC(C)[C@H](NC(=O)OC(C)(C)C)[C@@H](O)CC(=O)C(C)(C)C,·,·,·,·,7%[13.5 µM]
O=C(OC(C(=O)NCc1ccc2c(c1)OCO2)c1ccccc1F)c1ccco1 (configuration not stated),11%,13,-20%,?,1.6µM*
C1=CC2CC1CC2CN1CCN(c2ccccc2)CC1 (configuration not stated),3%,-81*,-3%,3%,-8%
O=C(NC1CCCCCC1)c1ccc2c(=O)n3c(nc2c1)CCCCC3,-4%,?,-6%,-16%,10µM*
C=CCNC(=S)NNC(=O)C(CCCC)CC(C)O (configuration not stated),-2%,?,8%,-5%,1%
Cc1cccc(C)c1NC(=O)Cn1c(=O)cc(C)c2c(C)nn(-c3cccc(Cl)c3C)c21,1%[46 µM],·,·,·,·
CC(C)=C1C(=O)NN(c2cccc(Cl)c2)C1=O,-4%,-4,-13%,7.9µM*,-1%
ON=C1CCCCC1,·,·,0%,-2%,2%
CC(C)(N=NC(C)(C)C(=N)N)C(=N)N,·,·,-8%[11.4 µM],-8%,32µM*!
O=C(O)/C(Cc1ccc([N+](=O)[O-])cc1)=N/O,·,·,-4%[11.4 µM],-7%,0%[13.5 µM]
Cc1cc(C)n2nc(SCc3nc4ccccc4[nH]3)nc2n1,-18%,?,12%,-15%,0%
CCn1c(=O)c([N+](=O)[O-])c(NCCc2ccccc2)c2ccccc21,-30%,?,1%,16µM*,?
COc1cccc(C(=O)Nc2cccc(C(=O)N3CCOCC3)c2)c1,7%,0,1%,-13%,-5%
CC(C)OCCCNc1ncc2c(n1)CC(c1ccc(N(C)C)cc1)CC2=O (configuration not stated),-2%,24,-2%,-17%,8.9µM*
Cc1cccc(OCCn2c(=S)[nH]c3ccccc32)c1,-8%,?,28µM*,2µM*,1.3µM*
CCOc1ccc(CCNC(=O)C2CCCN(C(=O)N(C)C)C2)cc1OCC (configuration not stated),-5%,-100*,5%,-12%,8%
O=c1oc2ccccc2c(NCc2cccc(F)c2)c1[N+](=O)[O-],?,202,-2%,20µM*,25µM*
Cc1ccsc1/C=N/Nc1nc2ccccc2[nH]1,-13%,96,-7%,-11%,2%
Nc1cc(=O)[nH]c(SCC(=O)Nc2ccc(S(=O)(=O)N3CCOCC3)cc2)n1,-1%,80,4%,-21%,?
COc1ccc(N2CCN(C(=O)Cn3cnc4nc5c(cc4c3=O)CCCC5)CC2)cc1,17%[46 µM],·,·,·,·
CCCOc1ccc(C(=O)CCNc2cccc(Cl)c2)cc1,·,·,·,·,7.9µM*
COc1ccc(C(=O)NCCCn2ccnc2)cc1,-7%,-27,-9%,-8%,7.9µM*
SMILES,Lamin A splicing,PNC assembly inh,12-hLO inh,HPGD inh,ALDH1A1 block
CCOC(=O)C1=C(C)NC(=O)NC1c1ccc(OCC(N)=O)cc1 (configuration not stated),-7%,-100*,4%,-12%,8%
COc1ccc2c(c1)C(=O)[C@H](OC(=O)NCc1ccc3c(c1)OCO3)[C@@H](c1ccc(OC)c(Br)c1)O2,·,·,·,-4%,6%
CCc1ccc(-c2nc(CS(=O)CC(=O)NCCc3ccc(C)cc3)c(C)o2)cc1 (configuration not stated),14%[46 µM],·,·,·,·
COc1ccc(C(=S)N2CCC(C(N)=O)CC2)cc1Br,6%[46 µM],·,·,·,?
COc1ccc(CNC(=O)c2ccc(N3CCCC3)c(NC(=O)NCc3ccc(F)cc3)c2)cc1,-3%[46 µM],·,·,·,·
OC[C@@H]1O[C@@H](n2cnc3c(SCc4ccccc4)ncnc32)[C@@H](O)[C@H]1O,·,·,0%[11.4 µM],-4%,-1%[13.5 µM]
O=c1oc2ccccc2c(O)c1/C=N/c1ncccn1,-1%,-11,?,?,?
CC1C/C(=C/c2cccn2C)C(=O)/C(=C/c2cccn2C)C1 (configuration not stated),?,-8,-26%,-23%,3.5µM*
COc1ccccc1N(CC(=O)Nc1cc(C)on1)S(=O)(=O)c1ccc(Cl)cc1,-7%,-13,-3%,14µM*,1%
CCc1ccc(NC(=O)CSc2nc(=O)n(Cc3ccncc3)c3c2CCC3)cc1,-29%[46 µM],·,·,·,·
NNS(=O)(=O)c1ccc(N2CCCC2=O)c([N+](=O)[O-])c1,·,·,·,·,18µM*
Cc1cc(/C=N/NC(=O)Cn2c3ccccc3c(=O)c3ccccc32)c(C)n1-c1ccc(Cl)cc1,-4%,-88*,-1%,?,?
COc1ccccc1-c1nn2c(C3COc4ccccc4O3)nnc2s1 (configuration not stated),?,?,-9%,?,?
CCc1cccc(C)c1NC(=S)NCc1cccn1C,8%,143,-24%,-15%,14µM*
CN(O)/C=C/C(=O)c1ccc(Br)cc1,-3%[46 µM],·,·,·,13µM*
CCOc1ccccc1NC(=O)CN(Cc1ccccc1)S(C)(=O)=O,-2%,-94*,2%,-3%,3%
Cc1ccc(CSc2nc3c([nH]c4ccccc43)c(=O)n2C)cc1,-13%[46 µM],·,·,·,·
O=C(O)CC1(CC(=O)Nc2ccc3ccccc3c2)CCCCC1,-3%,-1,-2%,4µM*,?
Cc1ccc(N/C=C/C(=O)c2ccc(C)cc2)cc1,5%,-7,2µM*,-26%,?
O=S(=O)(c1ccc(Cl)nc1)N1CCN(Cc2ccc3c(c2)OCO3)CC1,1%,2,-3%,-3%,14µM*
CC1CCN(C(=O)c2ccc(S(=O)(=O)Cc3cccc(F)c3)c([N+](=O)[O-])c2)CC1,-4%,7,-1%,-25%,25µM*
C[C@H]1CC[C@H]2C(=O)N3[C@H](c4ccc(Br)cc4)[C@@H](C)CC[C@H]3C(=O)N2[C@@H]1c1ccc(Br)cc1,·,·,·,·,11%[13.5 µM]
CO[C@@H]1COC(=O)CCC[C@@H](C)[C@H](OC)COC(=O)[C@H](Cc2ccccc2)NC(=O)C/C=C\[C@H]1C,·,·,·,·,0.016µM*
CCN(CC)C(=O)c1sc(NC(=O)c2cc(-c3ccc(C)s3)nc3ccccc23)c(C(=O)OC)c1C,5%,?,-6%,?,?
Cc1ccc(C)c(S(=O)(=O)N/N=C2/CCCc3ccccc32)c1,1%,0,4%,-15%,?
CCOc1cc(C)c(Cl)cc1S(=O)(=O)NCc1ccco1,9%,52,-1%,-12%,0%
N#Cc1c(NC(=S)NC(=O)c2ccccc2)sc2c1CCN(CCc1ccccc1)C2,5%,?,2%,-18%,18µM*
